A selection: hits, their analogues and other compounds. The true share with any hit is near 8.9%.
KB-3-1 tox: kills parental KB-3-1 adenocarcinoma cells | KB-3-1 viability, CellTiter-Glo ATP luminescence, 72 h | Potency, µM (top dose mostly 46.1 µM), hits mostly cytotoxic | 1.4% of 400,000 active | AID 1347075; note: potency is the fitted concentration of half-maximal effect; % is set by controls: 0 for no effect and ±100 for the full control effect; nearly all actives have a fitted effect of over 60% in size
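Parental KB-3-1 viability, qHTS format: 72 h compound exposure, 37 °C; CellTiter-Glo; media-only wells and DMSO plates as controls; concentration-effect fits on corrected data.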
DRD3 agonist: activates the human D3 dopamine receptor; D3R DiscoveRx beta-arrestin cells, luminescence, 90 min; AID 652048; max activation, %; 0.58% of 410,000 active; in the data active = max activation above about 30%; note: 0% is about no effect
Target sequence (P35462 whole entry, looked up): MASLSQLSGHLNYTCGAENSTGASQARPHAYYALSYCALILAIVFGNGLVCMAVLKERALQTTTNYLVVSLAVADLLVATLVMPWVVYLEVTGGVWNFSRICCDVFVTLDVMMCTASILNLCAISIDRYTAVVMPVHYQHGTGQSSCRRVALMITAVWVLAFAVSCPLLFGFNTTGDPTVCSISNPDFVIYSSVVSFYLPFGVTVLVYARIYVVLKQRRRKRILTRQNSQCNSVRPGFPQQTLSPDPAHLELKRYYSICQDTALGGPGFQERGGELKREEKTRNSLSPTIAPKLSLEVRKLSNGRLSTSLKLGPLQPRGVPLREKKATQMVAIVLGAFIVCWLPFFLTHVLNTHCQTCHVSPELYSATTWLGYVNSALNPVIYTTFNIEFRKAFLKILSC
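Cells at 1500/well, incubated overnight, then treated with pinned compounds (dopamine as control) for 90 min at 37 degrees C. DiscoveRx reagent added for 30 - 60 minutes at room temperature; luminescence read.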
MCF10A rerep: induces DNA re-replication in MCF 10a normal breast cells; MCF 10A DNA re-replication, Hoechst nuclear intensity, 48 h; 2.9% of 350,000 active; Potency, µM (series often up to 46.1 µM), inactives show at the top dose activity, positive = re-replication, hits mostly activators; note: potency is the fitted concentration of half-maximal effect; % of control where 0% means no effect; nearly all actives have a fitted effect of over 50% in size
D3 antag: blocks the human D3 dopamine receptor | 2.5% of 360,000 active | max response, negative = inhibition, % | D3R cells, DiscoveRx beta-arrestin luminescence, antagonist mode; stronger effect = lower value | P35462; in the data active = max response below about -50%; inconclusive = no clear call, values can overlap the other calls; note: % is set by controls: 0 for no effect and ±100 for the full control effect
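Cells expressing the human receptor were seeded at 1500 cells/well, incubated overnight at 37 degrees C in 5% CO2, then exposed to library compounds with dopamine controls for 90 minutes at 37 degrees C before luminescent detection.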
KB-V1 MDR tox: KB-V1 MDR subline cytotoxicity. KB-V1 MDR cells viability, CellTiter-Glo, 72 h. Potency, µM (highest dose often 46.1 µM), usual class: cytotoxic. 3.4% of 400,000 active. AID 1347076; note: potency is the fitted concentration of half-maximal effect; % is set by controls: 0 for no effect and ±100 for the full control effect; nearly all actives have a fitted effect of over 60% in size
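KB-V1, DMEM (no phenol red) + 10% FBS; cpd pin-transferred, titration series; 72 h, 37 degrees C; CellTiter-Glo, luminescence. Data normalized, curve-fit.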
SW480 rereplic: inducers of DNA re-replication in SW480 colon cancer cells; 1.8% of 340,000 active; SW480 DNA re-replication, Hoechst DNA content imaging, 48 h; AID 624297; Potency, µM (series often up to 46.1 µM), for the others: at the top dose re-replication activation, hits mostly activators; note: potency is the fitted concentration of half-maximal effect; % of control where 0% means no effect; nearly all actives have a fitted effect of over 55% in size
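Hoechst fluorescence of nuclei (405 nm excitation, 500-530 nm emission) measured by plate-scanning imager after 48 hr compound exposure at 37 C; re-replication scored as increased number of nuclei with elevated intensity.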
Starred values were filed as active, the others as inactive; i = inactive; ? = inconclusive; . = no result shown; ! = a repeat was not active; [ ] = dose if it differs, or a comment. Unless noted, calls come from the whole dose curve; as a rule, active = well fitted curve in the direction sought with a large enough effect; inconclusive = small, poorly fitted or top-dose-only effect, or another doubt; inactive = no such curve, though single readings can be large; an effect the other way counts as inactive or inconclusive.

SMILES | KB-3-1 tox | DRD3 agonist | MCF10A rerep | D3 antag | KB-V1 MDR tox | SW480 rereplic
c1ccc(-c2noc(CN3CCN(c4cnccn4)CC3)n2)cc1 | i | 12.0 | ? | 0.6 | i | ?
COc1ccc(N2CCc3c(C)nc4c(OC)cc(OC)cc4c32)c(OC)c1 | ? | 3.5 | 25.9µM* | 21.3 | ? | ?
COc1ccc(N2C[C@H](CSC)[C@@H](CC(=O)Nc3ccc(Br)cc3)C2=O)cc1 | i | -9.2 | . | 0.0 | 8.2µM* | .
OCc1ccc2c(c1)c(-c1ccc3c(c1)OCCO3)c(-c1ccccc1)n2-c1ccccc1 | ? | 7.4 | ? | 21.4 | ? | 5.2%
CC(C)CN(C(=O)COC(=O)c1cccs1)c1c(N)n(Cc2ccccc2)c(=O)[nH]c1=O | i | 5.3 | . | -16.6 | i | .
COc1ccc(S(=O)(=O)N2c3ccc(Cl)cc3[C@@](O)(c3ccccc3Cl)[C@H]2C(=O)N2CCC[C@@H]2C(N)=O)cc1OC | . | 4.2 | . | . | . | .
CCSc1nc2ccccc2[nH]1 | i | 1.1 | 2.1% | -12.9 | i | -10.7%
Cc1nc2ccc(S(=O)(=O)Nc3cccc(-c4nc5cccnc5s4)c3)cc2s1 | ? | -6.4 | 6.51µM* | -20.4 | i | 2.0%
CCCc1nc2c(sc3nc4c(cc32)COC(C)(C)C4)c(=O)n1Cc1ccco1 | i | -15.1 | 0.7% | 6.5 | ? | -1.4%
Cc1cccc(CSC(=N)N)c1 | i | -2.6 | 6.3% | -6.8 | i | 0.2%
CCOc1ccccc1N(C)C(=O)Cn1cnc2onc(-c3ccc(F)cc3)c2c1=O | i | -3.6 | . | . | ? | .
O=C(NC(=S)Nc1ccc(S(=O)(=O)N2CCCCC2)cc1)c1cccs1 | ? | -3.4 | 6.8% | -29.4 | 3.26µM* | 12.5%
Cc1ccc(C(=O)N2CCN(c3ncccn3)CC2)cc1S(=O)(=O)N1CCCCC1 | i | -12.5 | -1.3% | 0.1 | 23.1µM* | -5.7%
O=C1C=CC(=O)C(C2=C3C(=O)N(CCc4ccccc4)CC(=O)N3CCC2)=C1 | i | -1.3 | 7.31µM* | -72.2* | i | ?
N#Cc1c(NC(=O)c2cccnc2)sc2c1CCC2 | 9.2µM* | 1.3 | 5.8µM* | -10.1 | 5.8µM* | 16.4µM*
C[C@@H]1CN([C@@H](C)CO)S(=O)(=O)c2ccc(Br)cc2O[C@H]1CN(C)Cc1ccc(-c2ccccc2)cc1 | ? | 12.3 | . | 0.0 | i | .
COc1cccc(-c2nn(-c3ccc(C)cc3)cc2C(=O)N2CCc3cc(OC)c(OC)cc3C2)c1 | 18.4µM* | -10.4 | ? | 5.4 | 23.1µM* | ?
Cc1cccn2c(=O)cc(COc3ccc(NC(=O)c4cccc(F)c4)cc3)nc12 | i | -3.3 | . | . | ? | .
CCOC(=O)CSc1nc2c(sc(=S)n2-c2ccccc2OC)c(=O)n1-c1ccccc1OC | i | 2.2 | 10.0% | 2.7 | i | 7.5%
Cc1ccc(S(=O)(=O)NCC(=O)NCC(=O)OCc2c(F)cccc2Cl)cc1 | i | -11.5 | 8.8% | -8.0 | i | 18.4µM*
C[C@H](O)[C@@H]1C(=O)N2CCc3ccc(N4CCN(C)CC4)cc3[C@@H]2C[C@@H]1N(C)C(=O)c1ccc(C#N)cc1 | i | 16.4 | 17.2% | 0.0 | ? | ?
CCOc1ccc(NC(=O)Cn2c(=O)n(CC(=O)NCc3ccccc3Cl)c(=O)c3sccc32)cc1 | i | -12.6 | . | . | i | .
Cc1ccc(-n2nc3c(c2NC(=O)c2cccs2)CS(=O)(=O)C3)cc1 | i | -2.8 | -3.6% | -12.7 | i | 14.3%
Cc1cc(SCC(=O)Nc2ncc(Cl)cc2Cl)nc2ccccc12 | i | -0.8 | 10.7% | -1.9 | 6.51µM* | ?
CN(C)c1ccc(/C=C/c2c(F)cnc3ccccc23)cc1 | 9.2µM* | . | . | . | ? | .
SMILES | KB-3-1 tox | DRD3 agonist | MCF10A rerep | D3 antag | KB-V1 MDR tox | SW480 rereplic
O=C(CSc1nc2c([nH]c3ccccc32)c(=O)n1-c1ccccc1)Nc1cccc(C(F)(F)F)c1 | . | -8.2 | . | . | . | .
c1cc(CSc2nnc(-c3ccc4c(c3)OCO4)o2)ccn1 | i | -0.5 | -9.1% | 6.6 | 23.1µM* | -4.9%
Nc1nc(CN2CCN(Cc3ccccc3)CC2)nc(Nc2ccc3c(c2)OCCO3)n1 | i | -0.3 | -1.6% | -59.4* | i | -2.5%
COc1ccc2[nH]c3c(NCCC4=CCCCC4)ncnc3c2c1 | 3.66µM* | -5.2 | 20.6µM* | 1.2 | 9.2µM* | ?
Fc1ccc2cnc(-c3ccccc3F)cc2c1 | i | -0.4 | 18.4µM* | -14.3 | i | -13.6%
CCOC(=O)c1c(C)nc2sc(C(N)=O)c(N)c2c1-c1ccc(OC)cc1 | i | 7.4 | 8.8% | 7.9 | ? | 1.9%
COc1cc2ccccc2cc1C(=O)Nc1ccc2oc(-c3cccc(C)c3)nc2c1 | i | 0.3 | . | . | i | .
Cc1ccc(-c2cc(=O)c3ccccc3[nH]2)cc1 | ? | -11.6 | 13µM* | 12.9 | ? | ?
Cc1cc(=O)[nH]c(N2CCN(Cc3ccccc3)CC2)n1 | i | 1.1 | -4.6% | -6.9 | i | -4.2%
O=C(c1sc2ccccc2c1Cl)N(Cc1ccccc1Cl)C1CCS(=O)(=O)C1 (configuration not stated) | ? | 16.5 | 23.0% | -4.2 | 8.2µM* | -2.4%
Cc1cccc(NC(=O)CCC(=O)N/N=C/c2ccc(O)cc2O)c1 | i | 20.3 | ? | -9.2 | i | 6.51µM*
COc1ccc(-n2ccnc(NCc3ccccc3OC)c2=O)cc1 | i | -2.0 | . | . | i | .
Cc1ccc(NC(=O)CSc2nc3ccccc3c(=O)n2CCCC(=O)N2CCCC2)cc1 | 6.31µM* | 8.1 | 5.7% | 19.2 | ? | ?
COc1ccccc1OCCCCN1CCC(C)CC1 | i | -46.4 | -0.7% | ? | i | 0.7%
CC1CN(CCCCSc2ccccc2)CC(C)O1 (configuration not stated) | i | -20.3 | -0.7% | -11.2 | i | 5.6%
CCc1cccc(CC)c1NC(=O)C(CC)n1nc(C)n2c(cc3cc(C)ccc32)c1=O (configuration not stated) | i | -1.7 | . | . | i | .
CCCOc1ccc(C(=O)C(CN2CCOCC2)c2ccccc2)cc1 (configuration not stated) | ? | -6.0 | 17.8µM* | -29.3 | ? | 11.2µM*
Cn1c(=O)c2c(nc(NCc3ccccc3)n2Cc2ccccc2)n(C)c1=O | i | 3.3 | . | . | i | .
Cc1ccc(Cl)cc1NC(c1ccc(F)cc1)c1nnc(-c2ccccc2)o1 (configuration not stated) | ? | -2.7 | . | . | i | .
